The source made the active and inactive calls. Rule for the calls: active = hit-call score of the fitted dose curve at least 0.9, where 1 is the maximum; inactive = score below 0.9.
Key:
Conditions in all cases: mRNA level, 48 h; actives raise or lower the signal
[1] = read-out: Glutamate-cysteine ligase regulatory (GCLM), GCLM (gene 2730); assay: LTEA_HepaRG_GCLM: Life Technologies and Expression Analysis (LTEA) Assay for Glutamate-cysteine ligase regulatory (GCLM) using HepaRG (AID 2283500)
Method in brief: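 Human liver HepaRG cultures receive test chemicals for 48 hours at up to 100 uM in 0.5% DMSO. GCLM expression is measured by qRT-PCR and analysed for increases or decreases against vehicle.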

[2] = read-out: Glutathione S-transferase M3 (GSTM3), GSTM3 (gene 2947); assay: LTEA_HepaRG_GSTM3: Life Technologies and Expression Analysis (LTEA) Assay for Glutathione S-transferase M3 (GSTM3) using HepaRG (AID 2283501)
Method in brief: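 HepaRG, plated 48 h, then serum-free induction medium; test chemical 48 h, duplicate; 100 uM top, half-log x8, 0.5% DMSO. Read-out: GSTM3 mRNA (TaqMan qRT-PCR, Fluidigm array). Bidirectional fit vs DMSO.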

[3] = read-out: Heat shock 70 kDa protein 1 (HSPA1A), gene 3303; assay: LTEA_HepaRG_HSPA1A: Life Technologies and Expression Analysis (LTEA) Assay for Heat shock 70 kDa protein 1 (HSPA1A) using HepaRG (AID 2283502)
Method in brief: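 HSPA1A induction in human HepaRG liver cells is measured after 48 h of chemical treatment (100 uM maximum, 0.5% DMSO vehicle). Expression comes from qRT-PCR normalized to endogenous controls.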

[4] = read-out: Hypoxia-inducible factor 1-alpha (Homo sapiens) (UniProt Q16665); assay: LTEA_HepaRG_HIF1A: Life Technologies and Expression Analysis (LTEA) Assay for Hypoxia-inducible factor 1 (HIF1A) Trancription factor using HepaRG (AID 2283503);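 note: HIF1A transcript by TaqMan qRT-PCR normalized to ACTB GAPDH and POLR2A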
Method in brief: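 HepaRG, 48 h exposure, 8-pt half-log series from 100 uM, 0.5% DMSO vehicle, duplicates. Readout: HIF1A transcript by qRT-PCR (Fluidigm array), housekeeping-normalised. Bidirectional curve fit vs DMSO baseline.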

[5] = read-out: 3-Hydroxy-3-Methylglutaryl-CoA Synthase 2 (HMGCS2), HMGCS2 (gene 3158); assay: LTEA_HepaRG_HMGCS2: Life Technologies and Expression Analysis (LTEA) Assay for 3-Hydroxy-3-Methylglutaryl-CoA Synthase 2 (HMGCS2) using HepaRG (AID 2283504)
Method in brief: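 HepaRG, plated 48 h then switched to serum-free induction media; cmpd 8-pt, max 100 uM, 1/2-log, 0.5% DMSO, n=2, 48 h. HMGCS2 mRNA by Fluidigm TaqMan qRT-PCR, ACTB/GAPDH/POLR2A norm; bidirectional fit vs DMSO.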

[6] = read-out: HGF (gene 3082); assay: LTEA_HepaRG_HGF: Life Technologies and Expression Analysis (LTEA) Assay for Hepatocyte Growth Facto (HGF) using HepaRG (AID 2283505)
Method in brief: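 Read-out is HGF transcript level by qRT-PCR, normalized to three housekeeping genes, fitted bidirectionally against 0.5% DMSO vehicle. Human HepaRG cells received test chemicals for 48 h at up to 100 uM.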

[7] = read-out: Intercellular Adhesion Molecule 1 (ICAM1), ICAM1 (gene 3383); assay: LTEA_HepaRG_ICAM1: Life Technologies and Expression Analysis (LTEA) Assay for Intercellular Adhesion Molecule 1 (ICAM1) using HepaRG (AID 2283507)
Method in brief: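 Readout is qRT-PCR mRNA level, normalized to three housekeeping genes and fitted bidirectionally against 0.5% DMSO vehicle. Human HepaRG cultures received compound for 48 h, top concentration 100 uM with half-log dilutions.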

[8] = read-out: Insulin-like growth factor-binding protein 1 (IGFBP1), IGFBP1 (gene 3484); assay: LTEA_HepaRG_IGFBP1: Life Technologies and Expression Analysis (LTEA) Assay for Insulin-like growth factor-binding protein 1 (IGFBP1) using HepaRG (AID 2283508)
Method in brief: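 Thawed HepaRG cells are plated for 48 h, switched to serum-free induction medium, then dosed in duplicate for another 48 h (100 uM top, half-log steps). Lysates in RLT go to qRT-PCR, and gain or loss of signal is fitted relative to vehicle.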

[9] = read-out: Insulin Like Growth Factor 1 (IGF1), IGF1 (gene 3479); assay: LTEA_HepaRG_IGF1: Life Technologies and Expression Analysis (LTEA) Assay for Insulin Like Growth Factor 1 (IGF1) using HepaRG (AID 2283506)
Method in brief: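 Using human HepaRG liver cells, IGF1 transcript induction or suppression is measured 48 h after dosing across eight concentrations capped at 100 uM. Values derive from bidirectional concentration-response fitting with DMSO as baseline.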

[10] = read-out: Interleukin 6 (IL6), IL6 (gene 3569); assay: LTEA_HepaRG_IL6: Life Technologies and Expression Analysis (LTEA) Assay for Interleukin 6 (IL6) using HepaRG (AID 2283509)
Method in brief: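 HepaRG, ~100,000 cells/well, 48 h pre-culture; serum-free induction medium; cmpd 8-pt half-log from 100 uM, 0.5% DMSO, duplicate, 48 h. Lysis in RLT, TaqMan qRT-PCR; gain or loss vs DMSO.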

Sequence of Hypoxia-inducible factor 1-alpha (Homo sapiens) (Q16665 whole entry, looked up): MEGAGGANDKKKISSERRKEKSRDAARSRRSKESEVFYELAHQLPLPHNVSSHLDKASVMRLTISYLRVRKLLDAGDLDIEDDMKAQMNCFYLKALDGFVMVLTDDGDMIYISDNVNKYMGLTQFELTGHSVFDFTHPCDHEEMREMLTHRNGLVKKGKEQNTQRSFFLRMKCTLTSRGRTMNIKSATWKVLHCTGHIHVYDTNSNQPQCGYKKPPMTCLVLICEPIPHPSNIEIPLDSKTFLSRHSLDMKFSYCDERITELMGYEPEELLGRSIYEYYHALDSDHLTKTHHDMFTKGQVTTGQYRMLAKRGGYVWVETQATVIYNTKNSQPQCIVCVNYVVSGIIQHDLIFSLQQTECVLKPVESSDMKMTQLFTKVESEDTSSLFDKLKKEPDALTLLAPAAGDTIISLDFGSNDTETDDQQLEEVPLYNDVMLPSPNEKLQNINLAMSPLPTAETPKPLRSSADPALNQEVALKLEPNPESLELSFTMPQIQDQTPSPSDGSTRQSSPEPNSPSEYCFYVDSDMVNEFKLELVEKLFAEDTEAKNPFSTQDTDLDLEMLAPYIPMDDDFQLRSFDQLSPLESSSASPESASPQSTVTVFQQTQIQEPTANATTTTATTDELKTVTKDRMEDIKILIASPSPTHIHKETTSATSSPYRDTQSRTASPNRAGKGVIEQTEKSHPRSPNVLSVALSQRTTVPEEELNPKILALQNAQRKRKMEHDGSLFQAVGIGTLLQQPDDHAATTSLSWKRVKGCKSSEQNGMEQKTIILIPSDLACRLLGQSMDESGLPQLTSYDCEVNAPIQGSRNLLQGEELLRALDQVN

SMILES: CC1(C)C(C=C(Cl)Cl)C1C(=O)OC(C#N)c1cccc(Oc2ccccc2)c1 (centres undefined)
- outcome [1]: inactive
- outcome [2]: inactive
- outcome [3]: inactive
- outcome [4]: inactive
- outcome [5]: inactive
- outcome [6]: inactive
- outcome [7]: inactive
- outcome [8]: inactive

SMILES: CC1(C)CCC(=Cc2ccc(Cl)cc2)C1(O)Cn1cncn1 (centres undefined)
- outcome [1]: inactive
- outcome [2]: inactive
- outcome [3]: inactive
- outcome [4]: inactive
- outcome [5]: inactive
- outcome [6]: inactive
- AC50 [9]: 25 µM (active)
- outcome [7]: inactive
- outcome [8]: inactive

SMILES: Nc1cnn(-c2ccccc2)c(=O)c1Cl
- outcome [1]: inactive
- outcome [2]: inactive
- outcome [3]: inactive
- outcome [4]: inactive
- outcome [5]: inactive
- outcome [6]: inactive
- outcome [7]: inactive
- outcome [8]: inactive

SMILES: C=C(C)CN(CC)c1c([N+](=O)[O-])cc(C(F)(F)F)cc1[N+](=O)[O-]
- outcome [1]: inactive
- outcome [2]: inactive
- outcome [3]: inactive
- outcome [4]: inactive
- outcome [5]: inactive
- outcome [6]: inactive
- outcome [9]: inactive
- outcome [7]: inactive
- outcome [8]: inactive

SMILES: N#CN=C1SCCN1Cc1ccc(Cl)nc1
- outcome [1]: inactive
- outcome [2]: inactive
- outcome [3]: inactive
- outcome [4]: inactive
- outcome [5]: inactive
- outcome [6]: inactive
- outcome [7]: inactive
- outcome [8]: inactive
- outcome [10]: inactive

SMILES: Cc1cnc(C2=NC(C)(C(C)C)C(=O)N2)c(C(=O)O)c1 (centres undefined)
- outcome [1]: inactive
- outcome [2]: inactive
- outcome [3]: inactive
- outcome [4]: inactive
- outcome [5]: inactive
- outcome [6]: inactive
- outcome [7]: inactive
- outcome [8]: inactive
- outcome [10]: inactive

SMILES: CCCN(CC)CC1COC2(CCC(C(C)(C)C)CC2)O1 (centres undefined)
- outcome [1]: inactive
- outcome [2]: inactive
- outcome [3]: inactive
- outcome [4]: inactive
- outcome [5]: inactive
- outcome [6]: inactive
- outcome [7]: inactive
- outcome [8]: inactive

SMILES: CN/C(=N\[N+](=O)[O-])NCc1cnc(Cl)s1
- outcome [1]: inactive
- outcome [2]: inactive
- outcome [3]: inactive
- outcome [4]: inactive
- outcome [5]: inactive
- outcome [6]: inactive
- outcome [9]: inactive
- outcome [7]: inactive
- outcome [8]: inactive
- outcome [10]: inactive

SMILES: N#Cc1c[nH]cc1-c1cccc2c1OC(F)(F)O2
- AC50 [1]: 93.2 µM (active)
- AC50 [2]: 50 µM (active)
- outcome [3]: inactive
- AC50 [4]: 83.4 µM (active)
- AC50 [5]: 79.3 µM (active)
- outcome [6]: inactive
- outcome [7]: inactive
- AC50 [8]: 69 µM (active)

SMILES: COC(=O)NS(=O)(=O)c1ccc(N)cc1
- outcome [1]: inactive
- outcome [2]: inactive
- outcome [3]: inactive
- outcome [4]: inactive
- outcome [5]: inactive
- outcome [6]: inactive
- outcome [7]: inactive
- outcome [8]: inactive
- outcome [10]: inactive

SMILES: CCNP(=S)(OC)O/C(C)=C/C(=O)OC(C)C (centres undefined)
- AC50 [1]: 9.92 µM (active)
- outcome [2]: inactive
- outcome [3]: inactive
- outcome [4]: inactive
- outcome [6]: inactive
- AC50 [9]: 50 µM (active)
- outcome [7]: inactive
- outcome [8]: inactive

SMILES: CCOC(=O)C(C)OC(=O)c1cc(Oc2ccc(C(F)(F)F)cc2Cl)ccc1[N+](=O)[O-] (centres undefined)
- outcome [1]: inactive
- outcome [2]: inactive
- outcome [3]: inactive
- outcome [4]: inactive
- AC50 [5]: 1.38 µM (active)
- outcome [6]: inactive
- outcome [7]: inactive
- outcome [8]: inactive
- AC50 [10]: 9.92 µM (active)

SMILES: CC(C)N1C(=O)c2ccccc2NS1(=O)=O
- outcome [1]: inactive
- outcome [2]: inactive
- outcome [3]: inactive
- outcome [4]: inactive
- outcome [6]: inactive
- outcome [9]: inactive
- outcome [7]: inactive
- outcome [8]: inactive

SMILES: O=C(Nc1ccccc1-c1ccc(Cl)cc1)c1cccnc1Cl
- outcome [1]: inactive
- outcome [2]: inactive
- outcome [3]: inactive
- outcome [4]: inactive
- AC50 [5]: 52.5 µM (active)
- outcome [6]: inactive
- AC50 [9]: 52.5 µM (active)
- outcome [7]: inactive
- outcome [8]: inactive

SMILES: Nc1c(Cl)c(F)nc(OCC(=O)O)c1Cl
- outcome [1]: inactive
- outcome [2]: inactive
- outcome [3]: inactive
- outcome [4]: inactive
- outcome [6]: inactive
- outcome [7]: inactive
- outcome [8]: inactive
- outcome [10]: inactive

SMILES: COc1cc(Cl)c(OC)cc1Cl
- outcome [1]: inactive
- outcome [2]: inactive
- outcome [3]: inactive
- outcome [6]: inactive
- outcome [7]: inactive
- outcome [8]: inactive

SMILES: CCCCC(C#N)(Cn1cncn1)c1ccc(Cl)cc1 (centres undefined)
- outcome [1]: inactive
- outcome [2]: inactive
- outcome [3]: inactive
- outcome [4]: inactive
- outcome [6]: inactive
- outcome [7]: inactive
- outcome [8]: inactive
- outcome [10]: inactive

SMILES: O=c1n(Cl)c(=O)n(Cl)c(=O)n1Cl
- outcome [1]: inactive
- outcome [2]: inactive
- outcome [3]: inactive
- outcome [4]: inactive
- outcome [6]: inactive
- outcome [9]: inactive
- outcome [7]: inactive
- outcome [8]: inactive
- outcome [10]: inactive

SMILES: CCC(C)n1c(=O)[nH]c(C)c(Br)c1=O (centres undefined)
- outcome [1]: inactive
- outcome [2]: inactive
- outcome [3]: inactive
- outcome [4]: inactive
- outcome [6]: inactive
- AC50 [9]: 8.53 µM (active)
- outcome [7]: inactive
- AC50 [8]: 18.1 µM (active)
- outcome [10]: inactive

SMILES: O=P(O)(O)CCCl
- outcome [1]: inactive
- outcome [2]: inactive
- outcome [3]: inactive
- outcome [4]: inactive
- outcome [6]: inactive
- outcome [9]: inactive
- outcome [7]: inactive
- outcome [8]: inactive

SMILES: CC(C)=CC1C(C(=O)OCc2coc(Cc3ccccc3)c2)C1(C)C (centres undefined)
- outcome [1]: inactive
- outcome [2]: inactive
- outcome [3]: inactive
- outcome [4]: inactive
- outcome [6]: inactive
- outcome [7]: inactive
- outcome [8]: inactive

SMILES: CS(=O)(=O)c1cc(C(F)(F)F)ccc1C(=O)c1cnoc1C1CC1
- outcome [1]: inactive
- outcome [2]: inactive
- outcome [3]: inactive
- outcome [4]: inactive
- outcome [6]: inactive
- outcome [9]: inactive
- outcome [7]: inactive
- outcome [8]: inactive
- outcome [10]: inactive

SMILES: COCC(C)N(C(=O)CCl)c1c(C)csc1C (centres undefined)
- outcome [1]: inactive
- outcome [2]: inactive
- outcome [3]: inactive
- outcome [5]: inactive
- outcome [6]: inactive
- AC50 [9]: 50 µM (active)
- outcome [7]: inactive
- outcome [8]: inactive
- AC50 [10]: 22.7 µM (active)
